# Screening data as filed in PubChem.
# GCN5L2 inh: qHTS Assay for Inhibitors of GCN5L2. AID 504327, 2011. Histone acetyltransferase KAT2A (Homo sapiens), Q92830. GCN5L2 HAT assay, ThioGlo1 CoA-SH fluorescence. 0.21% of 390,000 active. Potency, µM (doses to about 58.9 µM), without a hit: at the top dose activity change, negative = inhibition, actives largely listed as inhibitors
# Target sequence (Q92830 whole entry, looked up): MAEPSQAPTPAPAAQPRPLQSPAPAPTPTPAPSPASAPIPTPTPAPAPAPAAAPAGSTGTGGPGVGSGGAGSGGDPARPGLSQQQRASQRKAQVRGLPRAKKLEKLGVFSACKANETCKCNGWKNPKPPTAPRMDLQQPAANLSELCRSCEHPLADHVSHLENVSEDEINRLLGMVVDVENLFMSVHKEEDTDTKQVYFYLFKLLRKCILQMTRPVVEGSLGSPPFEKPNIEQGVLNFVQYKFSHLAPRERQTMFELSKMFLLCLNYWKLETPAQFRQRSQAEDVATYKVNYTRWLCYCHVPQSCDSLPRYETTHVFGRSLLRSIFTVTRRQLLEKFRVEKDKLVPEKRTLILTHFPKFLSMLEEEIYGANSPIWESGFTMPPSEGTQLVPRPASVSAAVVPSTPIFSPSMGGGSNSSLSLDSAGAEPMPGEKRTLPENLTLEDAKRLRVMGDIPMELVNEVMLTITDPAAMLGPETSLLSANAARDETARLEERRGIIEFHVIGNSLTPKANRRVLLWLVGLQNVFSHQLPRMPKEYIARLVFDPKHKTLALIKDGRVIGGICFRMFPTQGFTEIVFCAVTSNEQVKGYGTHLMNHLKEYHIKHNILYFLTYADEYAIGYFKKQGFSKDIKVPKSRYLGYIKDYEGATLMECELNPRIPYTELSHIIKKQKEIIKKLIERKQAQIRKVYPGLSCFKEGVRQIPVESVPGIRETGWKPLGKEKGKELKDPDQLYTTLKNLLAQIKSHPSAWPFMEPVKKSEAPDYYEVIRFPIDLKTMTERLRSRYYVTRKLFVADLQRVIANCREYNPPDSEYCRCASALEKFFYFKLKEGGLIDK
#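 Enzyme at 20nM final was mixed with library compounds for 15 min at room temperature. Peptide H3(1-25) at 75uM, acetyl-CoA at 70uM and ThioGlo1 at 50uM were then added. Plates were read immediately and after 20 min (Ex340nm/Em540nm).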
# TDP1 block: qHTS Assay for Inhibitors of Tyrosyl-DNA Phosphodiesterase (TDP1); Tyrosyl-DNA phosphodiesterase 1 (Homo sapiens), Q9NUW8; recombinant TDP1, AlphaScreen DNA substrate cleavage; Potency, µM (top dose mostly 130 µM), inactives show top-dose activity change, negative = inhibition, actives largely listed as inhibitors; 0.28% of 350,000 active; AID 485290, 2010; also: nearly all actives have a fitted effect of over 40% in size
#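 Recombinant E. coli-expressed Tdp1 (1 nM) preincubated with compound 15 min at RT, then 5'-biotin/3'-phosphotyrosine-FITC DNA substrate (15 nM) added for 5 min. AlphaScreen beads (10 ug/ml) added, 10 min RT; tyrosine-FITC cleavage read as signal loss.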
# TDP1 cell CPT: qHTS for Inhibitors of human tyrosyl-DNA phosphodiesterase 1 (TDP1): qHTS in cells in presence of CPT; chicken DT40 Tdp1-/-;hTDP1 cells + 20 nM CPT, ATP luminescence, 48 h; Potency, µM (top dose mostly 46.2 µM), for the others: at the highest dose activity change, negative = growth inhibition, actives largely listed as inhibitors; 12% of 420,000 active; AID 686979, 2013; also: nearly all actives have a fitted effect of over 55% in size
#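 Chicken DT40 Tdp1-/- cells complemented with human TDP1, 400 cells/well, exposed to compounds plus 20 nM camptothecin for at least 48 h at 37 C; viability read as ATP content by CellTiter-Glo luminescence.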
# PLK1 PBD inh: qHTS for Inhibitors of PLK1-PDB (polo-like kinase 1 - polo-box domain): Primary Screen; Plk1 PBD binding of FITC phosphopeptide, fluorescence polarization; Potency, µM, for inactives: max response, negative = inhibition, actives largely listed as inhibitors; 2.8% of 360,000 active; AID 720504, 2013; also: series mostly up to about 57 µM; nearly all actives have a fitted effect of over 65% in size
# TDP1 cell noCPT: qHTS for Inhibitors of human tyrosyl-DNA phosphodiesterase 1 (TDP1): qHTS in cells in absence of CPT; DT40 Tdp1-/- hTDP1 cells, no CPT, ATP luminescence, 48 h; Potency, µM (top dose mostly 46.2 µM), inactives show top-dose activity change, negative = growth inhibition, hits mostly inhibitors; 15% of 420,000 active; AID 686978, 2013; also: nearly all actives have a fitted effect of over 55% in size
#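 Cells were dispensed at 400 per well, compounds added by pin tool, plates incubated ≥48 hr at 37 °C, then CellTiter-Glo added for 30 min at room temperature before luminescence reading. Line: DT40 Tdp1-/- complemented with hTDP1; camptothecin omitted.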
# VDR inh: Inhibitors of the vitamin D receptor (VDR): qHTS; Vitamin D3 receptor (Homo sapiens), P11473; VDR-SRC2-3 peptide fluorescence polarization, 2 h; Potency, µM, without a hit: max response, negative = inhibition, most hits filed as inhibitors; 0.93% of 400,000 active
#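 VDR–SRC2-3 interaction, FP format. Cmpds 23 nl via pintool, brief spin, 2 h ambient incubation.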
# * = called active by the depositor; u = inconclusive; x = no result shown; [ ] = another dose, or the depositor's remark. A selection: hits, their analogues and other compounds. The true share with any hit is near 18%. Calls follow the shape of the dose curve; as a rule, active = well fitted curve in the direction sought with a large enough effect; inconclusive = small, poorly fitted or top-dose-only effect, or another doubt; inactive = no such curve, though single readings can be large; an effect the other way counts as inactive or inconclusive. % is scaled to controls: 0 for no effect and ±100 for the full control effect; potency is read from the fitted curve at half-maximal effect.
SMILES,GCN5L2 inh,TDP1 block,TDP1 cell CPT,PLK1 PBD inh,TDP1 cell noCPT,VDR inh
COc1ccc(/C(C)=N/NC(=S)NCCc2ccccc2)c(O)c1,-17%,x,0.65µM*,2%,0.58µM*,13%
Cn1cc(C(=O)NCCc2ccc(Cl)cc2)c(=O)c2cc(S(=O)(=O)N3CCOCC3)ccc21,-5%,2%,-14%,x,0%,-4%
COc1ccc(-c2nnc(SCCOc3ccccc3C)o2)cc1OC,-6%,6%,u,x,18µM*,10%
O=C1c2ccccc2-c2c1c1ccccc1c(=O)n2CCO,x,x,6.5µM*,-14%,7.3µM*,-6%
Cc1ccc(C)c(Cn2c(=O)n(Cc3ccccc3)c(=O)c3c2c2cc(C)ccc2n3C)c1,-1%,3%,-9%,x,-17%,5%
O=S(=O)(NC1CCSc2ccccc21)c1ccc(Cl)nc1 (stereo not given),1%,-6%,u,1%,u,-13%
CCc1ccc([C@@H]2C[C@H]3[C@@H](CN2S(=O)(=O)c2ccc(C)cc2)C(=O)C[C@@H](c2ccc(C)cc2)N3S(=O)(=O)c2ccc(C)cc2)cc1,x,x,-9%,-5%,u,x
CC(=O)Nc1ccc(NC(=O)CN2C(=O)CC(c3ccco3)Sc3ccccc32)cc1 (stereo not given),-5%,-10%,x,x,x,-9%
O=S1(=O)N[C@@H](CC2CCCCC2)COc2cc(Br)ccc21,-4%,x,15µM*,-19%,u,1%
Cc1cc(S(=O)(=O)NC[C@H]2O[C@@H](n3ccc(N)nc3=O)[C@H](O)[C@@H]2O)c(C)s1,x,x,-11%,-11%,-20%,x
COC(=O)c1ccc2c(c1)N(Cc1ccccc1)C(=O)c1ccccc1S2(=O)=O,-5%,3%,16µM*,x,u,14%
CCN1C(=O)[C@H]2[C@@H](c3ccc(OC)cc3)N[C@]3(CCCN(Cc4ccc(F)cc4)C3=O)[C@H]2C1=O,x,x,-25%,-5%,u,x
Cc1ccc(CNC(=O)C2CCCN(c3nc4ccccc4n4cccc34)C2)cc1 (stereo not given),-10%,0%,u,x,u,-12%
Cn1nc(-c2ccccc2)c(-c2nc(-c3cccc(Cl)c3)no2)c1Cl,-2%,2%,u,-11%,u,-5%
CCc1ccccc1NC(=O)CCc1c(C)nc2cc(-c3ccccc3)nn2c1C,1%,3%,u,x,18µM*,-23%
CCn1c(=NC(=O)c2cccc(N3C(=O)CCC3=O)c2)sc2c(OC)ccc(OC)c21,-14%,x,-25%,-12%,18µM*,18%
Cc1ccc(Cl)cc1NC(=O)CN1C(=O)C(C)(C)c2cc(S(=O)(=O)N3CCCCC3)ccc21,0%,3%,u,x,23µM*,11%
Cc1ccc(-c2noc(-c3ccccc3NC(=O)C3CC(=O)N(c4cccc(C)c4)C3)n2)cc1 (stereo not given),1%,3%,-10%,x,-2%,-17%
COCCCNC(=O)Cn1c(=O)n(Cc2ccc(C(=O)NCCc3ccc(OC)c(OC)c3)cc2)c(=O)c2ccccc21,-5%,-5%,5%,1%,u,1%
COCCCNC(=O)c1ccc2c(c1)nc(C)n2-c1cccc(C)c1,6%,10%,0%,-14%,-27%,-3%
O=C(NN1C(=O)c2ccccc2NC1c1ccc([N+](=O)[O-])o1)c1ccccc1 (stereo not given),-5%,2%,u,7%,16µM*,-11%
COc1ccc(CC(N)c2csc(NC(=O)Nc3cccc(C(F)(F)F)c3)n2)cc1 (stereo not given),x,x,u,1%,u,x
O=C(CSc1ncnc2nc[nH]c12)c1ccc2ccccc2c1,-6%,3%,u,-1%,12µM*,9%
CN(CC(=O)Nc1ccc(F)cc1)C(=O)CCc1ccccc1,-2%,3%,2%,4%,-11%,11%
O=S(=O)(N/N=C/c1ccccc1F)c1ccccc1,-4%,5%,18µM*,15µM*,23µM*,u
SMILES,GCN5L2 inh,TDP1 block,TDP1 cell CPT,PLK1 PBD inh,TDP1 cell noCPT,VDR inh
Cc1c(C)n(C)c2ccc(C(=O)NCCCN3CCCCC3)cc12,0%,5%,4%,-8%,u,-2%
Cc1c2cnn(CC(=O)NCc3ccc(Cl)cc3)c(=O)c2c(C)n1Cc1ccc(F)cc1,-15%,-5%,u,x,u,8%
C/C=C1\COC(C(=O)NCc2ccccn2)(C(F)(F)F)C=C1C=C(C)C (stereo not given),x,5%,x,x,x,u
Cc1c(Cl)cccc1NC(=O)c1ccc2c(c1)nnn2C1CCCC1,-4%,0%,2.6µM*,x,2.6µM*,2%
NS(=O)(=O)c1ccc(CCn2c(=S)[nH]c3ccc(F)cc3c2=O)cc1,1%,3%,u,-4%,u,-13%
Cc1nc2ccc(S(=O)(=O)N(C)CC(=O)Nc3ccc(Br)c(C)c3)cc2s1,3%,5%,u,x,16µM*,1%
O=C(NC(=S)NNC(=O)c1ccccc1O)c1ccco1,-2%,8%,21µM*,-7%,18µM*,-13%
COc1ccc(NC(=O)C2(C)CCN2Cc2ccc(OC(F)(F)F)cc2)cc1OC (stereo not given),x,x,23µM*,3%,u,x
CCOC(=O)C1(Cc2ccccc2C)CCCN(S(=O)(=O)c2cccnc2)C1 (stereo not given),3%,-5%,u,-6%,16µM*,-4%
CCCc1cc(=O)[nH]c(SCC(=O)c2cc(C)n(-c3cc(C)on3)c2C)n1,2%,-1%,-12%,-1%,-22%,-4%
COc1ccc(CNc2ncnc3sccc23)cc1,3%,9%,5.8µM*,-7%,4.1µM*,0%
